# High-throughput results deposited in PubChem by National Center for Advancing Translational Sciences (NCATS).
# In the library only some 1.3% were active in any assay of this set; here they are far more common.
# HTT-AS promoter: activates huntingtin-antisense promoter activity. actives 0.24% (n = 48,000). AID 1508624. HEK293 HTT-AS promoter firefly luciferase reporter, 24 h; response scale: percent change from vehicle, -100% = no light. Potency, µM (doses to about 57.5 µM), for inactives: top-dose activity change, positive = activation, most hits filed as activators; further: nearly all actives have a fitted effect of over 55% in size
#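 HEK293 Fluc reporter, 2,500 cells/well, 24 h pre-culture; cpds up to 57.5 uM final, 24 h 37 degrees C; Dual-Glo, 10 min RT; normalized vehicle = 0%, zero RLU = -100%.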
# FH mod: Identification of activators of human fumarate hydratase by quantitative high-throughput screening | actives 0.22% (n = 54,000) | Fumarate hydratase, mitochondrial (Homo sapiens), P07954 | FH coupled MDH/diaphorase resazurin fluorescence, 15 min | Potency, µM (top dose mostly 79.9 µM), for inactives: at the highest dose activity change, negative = inhibition, hits mostly inhibitors; further: on the % scale 0 is the no-effect control and ±100 the full control effect; the screen sought activators but most active calls are inhibition curves; nearly all actives have a fitted effect of over 45% in size
# HTT prom inh: inhibits huntingtin promoter activity. Potency, µM (series often up to 57.5 µM), for the others: at the top dose activity change, negative = inhibition, most hits filed as inhibitors. actives 0.93% (n = 48,000). HEK293 HTT promoter firefly luciferase reporter, 24 h; further: nearly all actives have a fitted effect of over 50% in size
#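 Firefly luciferase signal from promoter-reporter HEK293 cells was scaled between vehicle (0%) and zero RLU (-100%). Compounds were tested at final concentrations of up to 57.5 uM over 24 h at 37 degrees C. PTC124 at 50 uM final served as control inhibitor.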
# TSG101-PTAP inh: TSG101-PTAP interaction inhibition, HIV-1 budding; Fluorescence polarization, FITC-PTAP peptide/Tsg101, 20 min; 44,000 tested, under 10 active; Q99816; AID 1347069; Potency, µM (titrated, usually from 115 µM), most hits filed as inhibitors; further: 0% is about no effect
# Target sequence (Q99816 whole entry, looked up): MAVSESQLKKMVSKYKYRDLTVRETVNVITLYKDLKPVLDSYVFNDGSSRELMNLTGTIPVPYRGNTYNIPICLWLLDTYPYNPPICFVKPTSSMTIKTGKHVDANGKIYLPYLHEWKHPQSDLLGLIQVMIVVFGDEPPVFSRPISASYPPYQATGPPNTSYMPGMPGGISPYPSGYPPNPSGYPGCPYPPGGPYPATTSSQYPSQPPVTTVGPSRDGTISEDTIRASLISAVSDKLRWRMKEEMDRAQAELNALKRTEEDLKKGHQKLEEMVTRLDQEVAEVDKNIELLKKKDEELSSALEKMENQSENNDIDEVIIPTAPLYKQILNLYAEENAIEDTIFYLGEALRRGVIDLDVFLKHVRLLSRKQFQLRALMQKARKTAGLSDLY
#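 Read-out is FITC fluorescence polarization. Compounds were added to Tsg101 binding domain (10 uM final), then FITC-PTAP peptide (50 nM final), 20 min at r.t. Total S+P intensity flags fluorescent compounds.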
# The depositor's hits bear a star; i = inactive; ? = inconclusive; · = no result given; ! = not active in a repeat; [ ] = another dose, or the depositor's remark. The call rests on the fitted dose curve; in most records, active means well fitted curve in the direction sought with a large enough effect; inconclusive means small, poorly fitted or top-dose-only effect, or another doubt; inactive means no such curve, though single readings can be large; an effect the other way counts as inactive or inconclusive. Potency means the concentration at half of the fitted maximal effect.
SMILES,HTT-AS promoter,FH mod,HTT prom inh,TSG101-PTAP inh
O=C(c1ccc(F)cc1F)N1CCC(c2noc(-c3ccc(S(=O)(=O)N4CCCC4)cc3)n2)CC1,-2%,1%,-7%,i
CC(C)(C)c1cc(C(C)(C)C)c2oc(=O)c(-c3nc4ccccc4[nH]3)cc2c1,-16%,2%,-20%,i
CCOc1ccc(NCc2cccn2-c2nnc(N3CCC(C(=O)NCc4ccc(C)cc4)CC3)s2)cc1,-52%,-18%,14µM*,i
CCc1nn2c(=O)cc(COC(=O)c3ccccc3)nc2s1,4µM*,-5%,43%,i
CCCOCc1cc(CN2CCN(c3ccccc3OC)CC2)c(O)c2ncccc12,-34%,?,?,i
Cc1oc(-c2ccc(C(=O)Nc3cccc(C(F)(F)F)c3)cc2)nc1CSc1ccccc1,-89%,?,1.8µM*,i
COc1c2c(c(C)c3c1C(=O)OC3)OC1(C)CC(O)C34OC(OC)(CC(OC(C)=O)C3(C)C1C2)OC4(C)C (stereo unspecified),·,21%[53.3 µM],·,·
COc1ccc(C(=O)Nc2ccc(NC(=O)c3cccs3)cc2)cc1OC,-14%,28µM*[activator],-14%,i
O=c1[nH]c2ccc(NCc3ccc(-c4ccccc4F)o3)cc2[nH]1,-60%,-26%,28µM*,i
COc1cc(OC)cc(-c2cc3nc(C)c(CCC(=O)NCc4ccccc4)c(C)n3n2)c1,-86%,?,2µM*,i
COc1ccc(CCO[C@@H]2O[C@H](CO[C@@H]3OC[C@H](O)[C@H](O)[C@H]3O)[C@@H](O)[C@H](O)[C@H]2O)cc1,·,0%[53.3 µM],·,·
CCOC(=O)c1ccc(NC(=O)/C(C#N)=C/c2ccc(OC)cc2)cc1,8%,-19%,-13%[11.5 µM],i
CC(C)c1ccc(C2CC(=O)Nc3cc4c(cc32)OCCO4)cc1 (stereo unspecified),-43%,?,?,i
O=S(=O)(Nc1ccc(O)c(Sc2nc3ccccc3s2)c1)c1cc(Cl)ccc1Cl,-20%,16µM*,?,i
Oc1cc(O)cc(/C=C/c2ccc(O)c(O)c2)c1,·,3.5µM*!,·,·
CCCOc1ccccc1C(=O)Nc1ccc(-c2nc3ccc(C)cc3s2)cc1,2.2µM*,-10%,-15%,i
O=C(NCC(c1ccccc1)c1ccccc1)c1nn(-c2ccccc2F)nc1CO,-37%,-9%,4µM*,i
COc1cc(CN(C(=O)COc2ccc(Br)cc2)c2ccccn2)cc(OC)c1OC,-34%,-3%,32µM*,i
O=[N+]([O-])c1ccc(CSc2ncnc3c2ncn3[C@@H]2O[C@H](CO)C(O)[C@H]2O)cc1 (stereo partly specified),·,-10%[53.3 µM],·,·
CCOc1ccc(S(=O)(=O)NCCc2csc3nc(-c4ccc(OC)c(OC)c4)nn23)cc1,-3%,-11%,16%,i
CN(C)CCN(Cc1ccc(-c2ccc(CNCCc3ccccc3)cc2)cc1)C(=O)CCC1CCCC1,·,-6%,·,·
COc1ccc(NC(=O)c2ccc(-c3nc(CSc4ccc(C)cc4)c(C)o3)cc2)cc1Cl,-8%,-8%,4.5µM*,i
CC(C)N(CCCNC(=O)Nc1ccc(C(C)(C)C)cc1)C[C@H]1O[C@@H](n2cc(Br)c3c(N)ncnc32)[C@H](O)[C@@H]1O,·,3%,·,·
C=CC(=O)Nc1cccc(Nc2nc(Nc3ccccc3)ncc2C)c1,·,2%,·,·
CCC1CN(C(=O)N2CCC(C(=O)N3CCN(c4cc(C)ccc4C)CC3)CC2)c2ccccc2O1 (stereo unspecified),-53%,-23%,?,i
SMILES,HTT-AS promoter,FH mod,HTT prom inh,TSG101-PTAP inh
CCOC(=O)CC(NC(=O)CCc1c(C)nc2cc(-c3ccccc3)nn2c1C)c1ccc(C)cc1 (stereo unspecified),-80%,-22%,2.5µM*,i
COc1cc(O)c2c(c1)C1OC1C[C@H](O)[C@H](O)C(=O)/C=C\C[C@H](C)OC2=O (stereo partly specified),·,8%,·,·
COc1cc(OC)cc(-c2cc3nc(C)c(CCC(=O)NCc4ccc(Cl)cc4)c(C)n3n2)c1,-86%,-26%,5µM*,i
CC1CCN(C(=O)CC#N)CC1N(C)c1ncnc2[nH]ccc12 (stereo unspecified),·,0%,·,·
CC(C)(Sc1ccc(CCN(CCCCC2CCCCC2)C(=O)NC2CCCCC2)cc1)C(=O)O,-3%,25µM*!,-2%,·
COc1ccccc1C(=O)N1CCC(c2noc(-c3ccc(S(=O)(=O)N4CCCC4)cc3)n2)CC1,-41%,-11%,25µM*,i
CCC1CN(C(=O)N2CCC(C(=O)N3CCN(c4cccc(C)c4C)CC3)CC2)c2ccccc2O1 (stereo unspecified),-46%,?,20µM*,i
CCN1CCN(Cc2ccc(-c3cc4c(NC(C)c5ccccc5)ncnc4[nH]3)cc2)CC1 (stereo unspecified),·,-3%,·,·
